High-throughput results (PubChem)
CHT inh: inhibitors of human choline transporter CHT; B-score at 10 µM; Q9GZV3; AID 488975; actives 0.86% (n = 310,000); CHT-expressing cells, membrane potential dye, choline response; hits give low values;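 active means B-score over 3 SD under the library average, and starting fluorescence ratio not unusually high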;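 further: choline stimulus applied at its EC90 after an EC20 pre-addition; B-score computed on integrated fluorescence ratio after choline addition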
Target sequence (Q9GZV3 whole entry, looked up): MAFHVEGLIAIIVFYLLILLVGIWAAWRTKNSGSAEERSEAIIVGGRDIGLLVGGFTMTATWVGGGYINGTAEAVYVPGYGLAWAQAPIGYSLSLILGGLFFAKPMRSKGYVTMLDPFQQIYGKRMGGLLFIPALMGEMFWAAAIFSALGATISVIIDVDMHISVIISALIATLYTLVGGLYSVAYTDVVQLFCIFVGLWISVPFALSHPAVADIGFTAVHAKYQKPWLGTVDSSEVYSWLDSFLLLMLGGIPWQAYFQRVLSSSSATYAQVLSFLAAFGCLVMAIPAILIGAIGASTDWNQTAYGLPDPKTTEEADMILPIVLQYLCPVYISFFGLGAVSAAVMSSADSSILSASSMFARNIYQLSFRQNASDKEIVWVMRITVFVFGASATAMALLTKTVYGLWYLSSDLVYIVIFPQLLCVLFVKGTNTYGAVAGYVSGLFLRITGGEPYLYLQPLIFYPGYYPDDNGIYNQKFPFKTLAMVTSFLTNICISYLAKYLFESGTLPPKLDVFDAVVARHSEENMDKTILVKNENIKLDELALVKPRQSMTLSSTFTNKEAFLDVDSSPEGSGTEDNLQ
IDE cell inh: inhibits human insulin-degrading enzyme in HEK cells | P14735 | FAbetaB cleavage, fluorescence polarization | inhibition, % at 5.59 µM | actives 0.41% (n = 320,000) | AID 434962;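 active means percent inhibition above the average of all tested compounds plus 3 SD, set per screening campaign, cut at about 16% in these data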;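 further: IDE supplied by intact live HEK cells; FP after avidin binding of uncleaved biotin substrate so inhibition keeps polarization high; 0% = DMSO wells and 100% = 60 µM reference IDE inhibitor Ii1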
CHT PAM: human CHT allosteric activation; B-score at 10 µM; actives 0.49% (n = 310,000); CHT-expressing cells, membrane potential dye, choline EC20; hits give high values; LV-AA mutant CHT in HEK293 cells; Q9GZV3;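 active means initial fluorescence not abnormally high and integrated response B-score, plate-corrected, over 3 SD above library mean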
ANO1 activ: mouse TMEM16A channel activation, primary screen. HEK293 TMEM16A/YFP-H148Q/I152L, iodide quench fluorescence; hits give low values. Q8BHY3. B-score at 10 µM. AID 623877. actives 0.3% (n = 340,000);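 active means fluorescence-ratio B-score plate-corrected deviation score at least 3 library SD below zero, with starting fluorescence score within 5 deviations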;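 further: channel opened by trigger with iodide after compound preincubation; score built on the fluorescence ratio of max minus min over baseline; more negative score means more quench and so TMEM16A activation or potentiation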
IDE act: IDE (human) activation, cell-based | P14735 | HEK cells, FAbeta-B cleavage, fluorescence polarization; 0% vehicle, 100% cell-free pure enzyme wells | activation, % at 5.96 µM | actives 0.073% (n = 340,000) | AID 493087;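 active means activation above the mean of all tested compounds plus 3 SD, set per screening campaign, cut at about 17% in these data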
ANO1 block: inhibitors of mouse TMEM16A calcium-activated chloride channel; Q8BHY3; HEK293 TMEM16A/YFP iodide influx fluorescence, ionomycin; normalized B-score (activity score, 25-100; higher = stronger inhibition) at 10 µM; actives 1.2% (n = 310,000); AID 588511;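 active means ratio plate-corrected score three or more library SD toward inhibition, starting fluorescence score within five deviations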;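 further: score derived from kinetic fluorescence span divided by baseline fluorescence per well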
TMEM16A reconf: reconfirmed blocker of mouse TMEM16A calcium-activated chloride channel; actives 39% (n = 2,300); HEK293 TMEM16A/YFP-H148Q, iodide quench fluorescence; ionomycin added to raise cell calcium; shares compounds with ANO1 block; AID 652189; inhibition, % at 10 µM;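 active means mean duplicate percent inhibition, scaled so buffer wells are 0 and the reference blocker 100, over three buffer SD above buffer mean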
TMEM16A Ca cntr: alters calcium mobilization in TMEM16A HEK293 cells, counter-screen; actives 2% (n = 2,300); TMEM16A/YFP HEK293, Fluo4 calcium mobilization; shares compounds with ANO1 block; AID 652231; calcium response (% of ionomycin), % at 10 µM;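 active means duplicate-averaged calcium signal over 20% of the ionomycin maximum, relative to buffer baseline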;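 further: each well's signal is peak minus trough fluorescence divided by its pre-addition baseline; 0% = buffer wells and 100% = ionomycin wells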
YFP-HEK293 quench: counter-screen for TMEM16A inhibitors: effect in parental YFP-HEK293 cells; 2,300 tested, under 10 active; shares compounds with ANO1 block; AID 652233; YFP ratio F(max-min)/F0 at 10 µM; iodide YFP quench, ionomycin;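 active means yellow fluorescent protein signal ratio exceeding the buffer control mean by over 5 SD of those controls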;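 further: ratio is mean of duplicate wells from kinetic YFP trace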
ClC-1 inh: rat ClC-1 inhibition, TMEM16A specificity screen | ratio percent, % at 10 µM | shares compounds with ANO1 block | 2,300 tested, under 10 active | CHO ClC-1-YFP, iodide influx fluorescence quench; iodide control reads 0, buffer control 100;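 active means duplicate-mean ratio percent above the mean of iodide-only control wells, which defines zero, plus 5 of their SD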;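 further: higher percent means stronger block of ClC-1 iodide influx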
An asterisk follows results filed as active; i = inactive; nt = no result shown. Most compounds without a hit are left out; they make up all but 2.7% or so of the library.

SMILES	CHT inh	IDE cell inh	CHT PAM	ANO1 activ	IDE act	ANO1 block	TMEM16A reconf	TMEM16A Ca cntr	YFP-HEK293 quench	ClC-1 inh
NS(=O)(=O)c1cccc(NC(=O)c2ccccc2NS(=O)(=O)c2ccc(F)cc2)c1	i	8.6	i	i	-0.3	i	nt	nt	nt	nt
COc1cccc(-c2cc(C(=O)Nc3cc(C)on3)no2)c1	i	5.2	i	i	-6.2	i	i	i	-1.05	-7.0
CN(C)CC1CCC/C(=C/c2ccc(Cl)cc2)C1=O (centres undefined)	nt	nt	nt	i	5.1	nt	nt	nt	nt	nt
COCCn1c(SCc2csc(-c3ccccc3)n2)nc2ccccc21	i	-0.1	i	i	-0.1	100*	24.0%*	i	-0.965	-10.5
CCc1ccc(NC(=S)N(Cc2ccccc2)Cc2ccccn2)cc1	i	-0.3	i	i	2.5	25*	i	i	-1.22	-8.0
O=C(NNC(=S)Nc1ccc(Cl)c(Cl)c1)c1cccc([N+](=O)[O-])c1	i	-2.5	i	i	nt	100*	78.5%*	i	-0.847	-13.5
O=C(C[C@H]1C(=O)N(CCc2ccccc2)C[C@@H]1Cc1ccccc1)Nc1ccccc1	i	2.4	i	i	-1.9	i	nt	nt	nt	nt
O=C(O)c1cc([N+](=O)[O-])ccc1NCc1ccccn1	i	1.1	i	i	0.2	i	nt	nt	nt	nt
Cc1ccc(NC(NC(=O)c2cccs2)C(Cl)(Cl)Cl)cc1 (centres undefined)	i	1.4	i	i	1.3	i	nt	nt	nt	nt
O=C(Nc1ccccc1C(=O)NC1CC1)c1ccccc1F	nt	7.2	nt	i	0.8	nt	nt	nt	nt	nt
COc1ccc(C2=CN3CCCCC3CC2=O)cc1OC (centres undefined)	nt	-3.1	nt	i	-3.6	nt	nt	nt	nt	nt
CCCn1c(N)c(C(=O)COC(=O)c2cccc(S(=O)(=O)N3CCOCC3)c2)c(=O)[nH]c1=O	nt	8.3	nt	i	0.6	nt	nt	nt	nt	nt
O=C(NNS(=O)(=O)c1ccc([N+](=O)[O-])cc1)c1ccccc1	nt	nt	nt	i	5.3	nt	nt	nt	nt	nt
CC(C)Cc1ccc(CN2CCCC(NC(=O)c3ccnn3C)C2)cc1 (centres undefined)	i	-4.2	i	i	5.1	25*	i	i	-1.24	-8.0
CCN(c1ccccc1)S(=O)(=O)c1cccc(C(=O)NCCOc2ccccc2OC)c1	nt	nt	nt	i	4.4	nt	nt	nt	nt	nt
COc1ccccc1CN(C)C(=O)c1ccc(COc2ccccc2)cc1	i	2.3	i	i	-0.6	100*	i	i	-0.922	-1.5
O=C(CCC1CCCCC1)Nc1ccccc1-c1ccccc1	i	3.2	i	i	2.2	100*	26.5%*	i	-0.789	-5.0
Cn1nc(C(F)(F)F)c(C#N)c1N1CCN(c2ccc(F)cc2)CC1	i	-0.9	i	i	-0.2	25*	i	i	-1.31	-11.5
Cc1ccccc1C(=O)NCC(=O)N1CCN(C/C=C/c2ccccc2)CC1	nt	-2.2	nt	i	4.4	nt	nt	nt	nt	nt
CCc1ccccc1OCC(=O)Nc1cccc(S(=O)(=O)N2CCCC2)c1	nt	nt	nt	i	4.3	nt	nt	nt	nt	nt
Cn1c(=O)[nH]c(=O)c2c1nc(SCC(=O)O)n2Cc1ccccc1	i	-0.3	i	i	-6.8	i	nt	nt	nt	nt
COc1ccc(S(=O)(=O)N2CCCCC2)cc1NC(=O)CCNC(=O)c1ccc(Br)cc1	i	9.2	i	i	1.2	i	nt	nt	nt	nt
CC1(C)CC(=O)C(CC(=O)NC(=O)NCc2ccccc2)=C(O)C1	i	5.5	i	i	2.3	100*	i	i	-1.12	-4.5
CCOc1ccc(Br)cc1S(=O)(=O)N1CC(C)OC(C)C1 (centres undefined)	i	-4.2	i	i	-1.1	100*	i	i	-1.13	-10.5
CC(C)(C)Cc1nnc(NC(=O)CCC2CCCCC2)s1	i	6.8	i	i	2.5	i	nt	nt	nt	nt
SMILES	CHT inh	IDE cell inh	CHT PAM	ANO1 activ	IDE act	ANO1 block	TMEM16A reconf	TMEM16A Ca cntr	YFP-HEK293 quench	ClC-1 inh
CCCCC1CC(C)(C(=O)CSc2nc3ccccc3s2)OC1=O (centres undefined)	i	-1.0	i	i	-0.7	100*	30.0%*	i	-1.01	-2.5
Nc1c(C(=O)N/N=C/c2cccnc2)oc2nc(-c3ccccc3)cc(-c3ccco3)c12	i	5.1	i	i	nt	i	i	i	-1.12	1.0
COc1ccccc1C(=O)NC(=O)Nc1nc(-c2ccccc2)cc(C(F)(F)F)n1	i	2.0	i	i	8.5	25*	i	i	-1.12	-11.5
Cc1cccc(N2CCN(S(=O)(=O)c3ccc(-c4ccc(=O)[nH]n4)o3)CC2)c1C	i	-1.7	i	i	-8.6	i	nt	nt	nt	nt
COc1ccc(C(=O)OCC(=O)Nc2cccc(S(=O)(=O)NC3=NCCCCC3)c2)cc1[N+](=O)[O-]	nt	nt	nt	i	-5.2	nt	nt	nt	nt	nt
O=C(NCCc1ccccc1)C(c1cccs1)N(C(=O)c1csnn1)C1CC1 (centres undefined)	i	-2.0	i	i	6.1	25*	i	i	-1.01	-11.0
CCCc1cc(=O)[nH]c(SCC(=O)N2CCCC2=O)n1	i	-3.8	i	i	2.3	i	nt	nt	nt	nt
COc1ccc(CN(C)C(=O)c2ccc(COc3ccccc3)cc2)c(OC)c1	i	-7.1	i	i	2.8	25*	i	i	-1.13	-5.0
Cc1nc2ccc(N=NC3=C(O)CCCC3=O)cc2s1	i	-0.8	i	i	3.8	i	i	i	-1.13	-8.0
O=C(NCC1(N2CCOCC2)CCCCC1)c1ccc(Cl)c(S(=O)(=O)NCc2ccco2)c1	i	7.3	i	i	2.5	100*	i	i	-1.03	-7.0
CSc1nc2ccc(NS(=O)(=O)c3cccc(Cl)c3Cl)cc2s1	i	-1.9	i	i	1.8	100*	62.0%*	i	-0.921	-15.5
Cc1cccc(N2CCN(C(=O)Cc3ccc(Br)cc3)CC2)c1C	i	-1.6	i	i	-2.3	100*	i	i	-0.997	-12.0
Oc1ccccc1-c1cc(C(F)(F)C(F)F)[nH]n1	i	2.5	i	i	-1.8	100*	i	i	-0.825	-13.0
